Source: PubChem BioAssay
Calls of active or inactive are those of the source. Unless noted, how the calls were made is not given here.

Assays:
[1] = resazurin metabolic signal in HepG2 cells – cell-based, resazurin fluorescence, 24 h, PK04 Diversity Set, profiling panel (AID 1172); settings: HepG2 viability, higher = more signal
[2] = budding yeast growth changes without added modifier – OD600, strain BY4716, 24 h, basal condition, primary screen (AID 1173); settings: S. cerevisiae BY4716 growth, OD600, 24 h; higher = more signal, called active from +8 up or from −8 down
[3] = viability profiling in MM1S myeloma cells – cell-based, resazurin fluorescence, basal, 24 h, PK04 Diversity Set, profiling panel (AID 1174); settings: higher = more signal, called active from +8 up or from −8 down;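 further: MM1S multiple myeloma cell line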
[4] = biological target: Dihydroorotate dehydrogenase (quinone), mitochondrial (Plasmodium falciparum (isolate 3D7)) (UniProt Q08210); assay: inhibition of P. falciparum DHODH – biochemical, C-terminal His tag, absorbance 600 nm, primary screen (AID 1175); settings: PfDHODH enzyme, DCIP absorbance 600 nm; higher = more signal, called active from +8 up or from −8 down;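 further: recombinant parasite enzyme with a five histidine tag at its C terminus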
[5] = inhibition of PAO1 biofilm formation – strain PAO1, LB-PBS medium, absorbance 600 nm, primary screen (AID 1176); settings: P. aeruginosa PAO1 growth/biofilm, A600, 12 h; higher = more signal
[6] = growth modulation of vineyard yeast isolate – strain RM11-1a, OD600, basal, 24 h, primary screen (AID 1177);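 further: cultures grown under basal conditions with no added stressor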; settings: S. cerevisiae RM11-1a growth, OD600, 24 h; higher = more signal, called active from +8 up or from −8 down
[7] = growth of efflux-deficient E. coli DRC39 – strain DRC39, OD650, 24 h, E. coli filamentation inducers, primary screen (AID 1178);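 further: growth measured as culture turbidity by optical density at 650 nm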; settings: E. coli DRC39 acrAB, higher = more signal, called active from +8 up or from −8 down
[8] = growth of efflux-deficient E. coli DRC39 – strain DRC39, OD650, 48 h, E. coli filamentation inducers, primary screen (AID 1179);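 further: screen aims at cell division blockers that make cells filament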; settings: E. coli DRC39 delta-acrAB growth, higher = more signal, called active from +8 up or from −8 down
[9] = viability profiling in RPMI8226 myeloma cells – cell-based, resazurin fluorescence, basal, 24 h, PK04 Diversity Set, profiling panel (AID 1180); settings: higher = more signal;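 further: RPMI8826 multiple myeloma cell line at 5000 cells per well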
[10] = biological target: E3 ubiquitin-protein ligase XIAP (Homo sapiens) (UniProt P98170); assay: small molecules binding XIAP protein – biophysical, small-molecule microarray, fluorescence 635 nm, primary screen (AID 1181); settings: higher = more signal;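 further: score merges 667 nm emission and signal to noise over triplicate slides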
[11] = tested on: XIP peptide (Xip251-270) binding; assay: XIP fragment 251-270 binding compounds – biochemical, small-molecule microarray, fluorescence 635/667 nm, 0.1 µg/mL protein, primary screen (AID 1182); settings: fluorescent protein binding, 635 nm, higher = more signal, called active from +8 up or from −8 down
[12] = tested on: XIP peptide (Xip251-270); assay: compounds binding XIP fragment 251-270 – biochemical, small-molecule microarray, fluorescence 635/667 nm, 0.5 µg/mL protein, primary screen (AID 1183); settings: fluorescence 635 nm, higher = more signal
[13] = blood-stage malaria parasite viability loss – strain 3D7, DAPI fluorescence, 100 nL, primary screen (AID 1184);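 further: parasites grown inside human red blood cells in medium with human serum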; settings: P. falciparum 3D7 growth, 3 d, higher = more signal
[14] = biological target: Homeobox protein Hox-A13 (Mus musculus) (UniProt Q62424); assay: disruptors of Hoxa13 oligonucleotide interaction – biochemical, fluorescence polarization, labeled oligonucleotide, primary screen (AID 1185); settings: Hoxa13:DNA binding, 15 min, higher = more signal, called active from +8 up or from −8 down
[15] = blockers of DNA damage checkpoint Chk1 activation – imaging, HeLa, hydroxyurea, phospho-Chk1 antibody, percent positive cells, primary screen (AID 1186); settings: hydroxyurea-induced phospho-Chk1 immunofluorescence imaging, higher = more signal
[16] = blockers of DNA damage checkpoint Chk1 activation – imaging, HeLa, hydroxyurea, phospho-Chk1 nuclear intensity, primary screen (AID 1187); settings: hydroxyurea-induced phospho-Chk1 immunofluorescence imaging, higher = more signal

Chain of Homeobox protein Hox-A13 (Mus musculus) (Q62424 whole entry, looked up): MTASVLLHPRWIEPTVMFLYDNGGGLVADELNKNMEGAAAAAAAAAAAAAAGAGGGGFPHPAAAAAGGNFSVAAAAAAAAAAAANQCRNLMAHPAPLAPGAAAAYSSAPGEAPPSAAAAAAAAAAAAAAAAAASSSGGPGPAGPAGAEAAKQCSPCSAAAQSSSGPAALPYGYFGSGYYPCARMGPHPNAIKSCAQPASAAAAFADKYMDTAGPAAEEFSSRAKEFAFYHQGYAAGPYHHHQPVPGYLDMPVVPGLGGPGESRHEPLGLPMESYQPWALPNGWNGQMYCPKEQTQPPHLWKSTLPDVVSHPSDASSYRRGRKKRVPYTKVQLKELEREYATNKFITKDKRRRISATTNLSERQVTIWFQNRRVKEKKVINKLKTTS
Chain of Dihydroorotate dehydrogenase (quinone), mitochondrial (Plasmodium falciparum (isolate 3D7)) (Q08210 whole entry, looked up): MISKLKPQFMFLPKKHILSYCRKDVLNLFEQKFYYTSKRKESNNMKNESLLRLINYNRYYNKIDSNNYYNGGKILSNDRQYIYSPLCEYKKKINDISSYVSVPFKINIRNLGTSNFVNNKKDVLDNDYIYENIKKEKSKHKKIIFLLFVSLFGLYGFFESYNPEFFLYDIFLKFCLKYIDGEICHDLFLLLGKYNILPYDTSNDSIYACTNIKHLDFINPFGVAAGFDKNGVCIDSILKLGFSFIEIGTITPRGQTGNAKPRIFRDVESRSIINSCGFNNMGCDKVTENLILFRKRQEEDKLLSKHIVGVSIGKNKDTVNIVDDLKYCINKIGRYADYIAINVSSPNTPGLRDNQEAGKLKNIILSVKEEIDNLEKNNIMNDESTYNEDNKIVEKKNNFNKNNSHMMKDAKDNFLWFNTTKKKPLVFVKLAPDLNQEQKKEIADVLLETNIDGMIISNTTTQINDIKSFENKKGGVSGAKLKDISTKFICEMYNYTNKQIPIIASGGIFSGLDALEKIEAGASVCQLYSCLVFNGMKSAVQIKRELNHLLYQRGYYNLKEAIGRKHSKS
Chain of E3 ubiquitin-protein ligase XIAP (Homo sapiens) (P98170 whole entry, looked up, the tested form may be a part): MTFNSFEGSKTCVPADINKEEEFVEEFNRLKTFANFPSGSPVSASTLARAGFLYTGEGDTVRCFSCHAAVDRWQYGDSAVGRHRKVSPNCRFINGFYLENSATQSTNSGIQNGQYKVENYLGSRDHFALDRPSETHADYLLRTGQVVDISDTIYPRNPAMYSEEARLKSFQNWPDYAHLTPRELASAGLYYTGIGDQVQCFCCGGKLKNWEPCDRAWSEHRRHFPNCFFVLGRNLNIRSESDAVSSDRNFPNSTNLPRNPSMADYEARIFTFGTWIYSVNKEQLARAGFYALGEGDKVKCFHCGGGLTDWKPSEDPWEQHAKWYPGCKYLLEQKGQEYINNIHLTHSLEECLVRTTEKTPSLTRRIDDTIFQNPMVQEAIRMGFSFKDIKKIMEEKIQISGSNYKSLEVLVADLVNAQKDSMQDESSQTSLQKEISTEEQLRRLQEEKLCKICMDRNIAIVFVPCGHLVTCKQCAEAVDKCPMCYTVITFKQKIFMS

Structure (SMILES) | z-score [1] | z-score [2] | z-score [3] | composite z-score [4] | z-score [5] | z-score [6] | z-score [7] | z-score [8] | z-score [9] | composite z-score [10] | composite z-score [11] | composite z-score [12] | z-score [13] | z-score [14] | z-score [15] | z-score [16]
CC(C)N1CC=CC23O[C@@H]4C=CCOC(=O)[C@@H]4[C@H]2C(=O)N(CCCCCO)[C@@H]3C1=O (stereo not given in full) | 0.413 | -0.746 (inactive) | 1.27 (inactive) | -1.85 (inactive) | 0.897 (inactive) | -1.06 (inactive) | 0.319 (inactive) | -0.134 (inactive) | 0.888 | -0.216 | 0.334 (inactive) | 0.729 | -0.758 | -3.4 (inactive) | 0.0031 (inactive) | -0.0755 (inactive)
O=C1O[C@H](c2ccccc2)[C@H](c2ccccc2)N2[C@H]1[C@@H](C(=O)NC[C@H](O)c1ccccc1)[C@]1(C(=O)Nc3ccccc31)[C@H]2c1ccc(O)cc1 | -1 | 0.0934 (inactive) | -1.16 (inactive) | 0.668 (inactive) | 0.346 (inactive) | 1.46 (inactive) | 0.759 (inactive) | 0.315 (inactive) | -2.77 | 0.166 | 1.5 (inactive) | 0.665 | -0.834 | -4.25 (inactive) | -0.0383 (inactive) | 0.188 (inactive)
COc1ccc([Si](C)(C)[C@H]2[C@H](CCO)O[C@@]3(C(=O)N(Cc4ccccc4)c4ccc(N5CCCCC5=O)cc43)[C@@H]2C)cc1 | -1.91 | 0.234 (inactive) | -2.66 (inactive) | -2.81 (inactive) | 1.51 (inactive) | 3.14 (inactive) | 0.663 (inactive) | 0.45 (inactive) | -3.46 | -0.0025 | 0.391 (inactive) | 0.686 | -1.67 | -5.2 (inactive) | -1.39 (inactive) | -0.713 (inactive)
COc1ccc([Si](C)(C)[C@@H]2[C@@H](CC(=O)N3Cc4ccccc4C[C@H]3CO)O[C@]3(C(=O)N(Cc4cccc(N5CCC5=O)c4)c4ccccc43)[C@H]2C)cc1 | -0.0715 | 0.984 (inactive) | -0.922 (inactive) | -3.46 (inactive) | 2.04 (inactive) | 1.38 (inactive) | 0.249 (inactive) | -0.0051 (inactive) | -0.828 | 0.0819 | 0.607 (inactive) | 0.736 | -2.55 | -1.51 (inactive) | -0.342 (inactive) | -0.0386 (inactive)
CN1C(=O)C2C=CC(C(O)C=Cc3ccc([N+](=O)[O-])cc3)N(Nc3ccccc3)C2C1=O (stereo not given) | -0.891 | -4.48 (inactive) | -1.55 (inactive) | -1.01 (inactive) | 1.41 (inactive) | -0.709 (inactive) | -0.377 (inactive) | -0.668 (inactive) | -1.45 | 0.376 | 0.113 (inactive) | 0.612 | 0.431 | -5.37 (inactive) | 0.0831 (inactive) | -0.733 (inactive)
CC(C)NC(=O)[C@@H]1c2ccccc2C(=O)N(C(C)C)[C@H]1c1ccc(CO)cc1 | 1.02 | -0.37 (inactive) | 0.537 (inactive) | 0.654 (inactive) | -0.397 (inactive) | 0.0971 (inactive) | 0.494 (inactive) | 0.671 (inactive) | 0.135 | -0.398 | 0.736 (inactive) | 0.226 | -0.25 | -2.52 (inactive) | -0.0669 (inactive) | 0.385 (inactive)
O=C1NC(=O)C2C1C=CC(C(O)c1ccc(-c3ccccc3)s1)N2Nc1ccc(Cl)cc1Cl (stereo not given) | -3.58 | -1.99 (inactive) | -1.69 (inactive) | 0.0414 (inactive) | 2.64 (inactive) | 0.856 (inactive) | 0.457 (inactive) | -1.2 (inactive) | -1.75 | 0.849 | -0.142 (inactive) | 0.701 | -0.0328 | -3.64 (inactive) | 0.197 (inactive) | 0.136 (inactive)
CC(C)[C@@H](C(=O)O)n1cc(C2(O)CCCCC2)nn1 | 0.853 | -1.45 (inactive) | 0.979 (inactive) | -0.549 (inactive) | 0.313 (inactive) | -0.513 (inactive) | 0.738 (inactive) | -0.195 (inactive) | 0.354 | 0.0077 | 0.142 (inactive) | 0.297 | 0.564 | -0.619 (inactive) | -0.3 (inactive) | -0.12 (inactive)
COC(=O)C(CC#Cc1ccc2c(c1)[C@]1(C(=O)N2)[C@H](c2ccccc2OCCO)N2[C@H](c3ccccc3)[C@H](c3ccccc3)OC(=O)[C@H]2[C@@H]1C(=O)O)C(=O)OC | 0.622 | -0.502 (inactive) | 1.39 (inactive) | -5.13 (inactive) | 1.96 (inactive) | 2.98 (inactive) | 0.84 (inactive) | 0.905 (inactive) | -0.259 | 0.0533 | 0.117 (inactive) | 0.791 | 0.386 | -5.57 (inactive) | 0.0449 (inactive) | 0.426 (inactive)
[N-]=[N+]=Nc1ccccc1C[C@]1(C(=O)NCC(O)CO)N=C(c2ccc(OCCCO)cc2)O[C@H]1c1ccccc1 (stereo not given in full) | -0.577 | -1.23 (inactive) | -0.62 (inactive) | 0.986 (inactive) | 1.13 (inactive) | 2 (inactive) | -0.283 (inactive) | -0.949 (inactive) | -1 | -0.0525 | 0.474 (inactive) | 0.511 | -1.9 | -5.96 (inactive) | 0.178 (inactive) | -0.365 (inactive)
